Results on 100 compounds are retold here after PubChem BioAssay AID1578 (Sanford-Burnham Center for Chemical Genomics, 2009).

Hit rate of the full screen: of about 290,000 compounds, about 3,000 (1%) were called active. The list comes from a sample in which actives are over-represented; it also holds similar structures and randomly drawn compounds. Values without a mark were called inactive. Cut-off read from the data, not from the text of the source: active = inhibition mostly above about 36% (no sharp cut-off); inactive = mostly below about 34%.

The nature of this experiment: NOD1 signaling inhibitors, primary screen, cell-based, luminescence, uHTS (AID 1578).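 Note: HEK-293T reporter cells stimulated with the NOD1 agonist gamma-tri-DAP.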 Particulars: NOD1-driven NF-kB luciferase reporter cells, at 4 µM, hits give high values.
As for `CCCCOc1ccc(-c2ncc(C(=O)O)c(C)n2)cc1`, the inhibition was -62%.
Consider `O=C(N/N=C/c1ccccn1)c1ccc([N+](=O)[O-])cc1`, for which the inhibition was 67.9% (active).
`COc1ccc(CCNC(=O)C2CCN(S(=O)(=O)c3ccc(OC)cc3)CC2)cc1`: the inhibition is 17.9%.
Consider `CCOC(=O)N1CCN(C(=O)c2ccc(CSc3ccc(Cl)cc3)cc2)CC1`, for which the inhibition is 62.9% (active).
`CCCCn1c(NC(=O)c2ccccc2Cl)c(C#N)c2nc3ccccc3nc21`: the inhibition is 20%.
For `NS(=O)(=O)c1cc(C(=O)N2CCNC(=O)C2)ccc1Cl`, the inhibition was 70.4% (active).
`Cc1ccc(C(=O)N2CCCC(N3CCN(c4cccc(C(F)(F)F)c4)CC3)C2)s1` (stereo not given): the inhibition was -29.8%.
As to `COc1cc(NC(=O)CN2CCCCC2)c(C)cc1[N+](=O)[O-]`, the inhibition is -16.1%.
`Cn1ccnc1C(=O)c1ccc(N)cc1`: the inhibition was -32.6%.
With `CCn1nc([N+](=O)[O-])c(C(C#N)c2nc3ccccc3n2C)c(Cl)c1=O` (stereo not given) the figure was 32%; with `CCOC(=O)CSc1cccc2cccnc12`, 85.4% (active); with `O=c1c2[nH]c3ccc(F)cc3c2ncn1CCC1=CCCCC1`, -0.7%.
Take `Fc1ccccc1NC(=S)NCCc1ccc(Cl)cc1`: the inhibition was -79.8%.
On to `CCN(CC)c1ccc(C(=O)NC(=S)N2CCN(Cc3ccc4c(c3)OCO4)CC2)cc1`, for which the inhibition was -0.4%.
For the compound `CSc1ccc(/C=C2\CCn3c2nc2cc(C(=O)O)ccc2c3=O)cc1`, the inhibition was -1.6%.
Take `Cc1ccc(/C=C2/CCc3c([nH]c4ccccc34)C2=O)cc1`: the inhibition is -61.5%.
Consider `O=C(CSc1ccc(-c2ccccn2)nn1)NCc1ccc(F)cc1`, for which the inhibition was -16.2%.
With `N=c1c2c(n(Cc3ccc(Br)cc3)c3c1CCC3)CCCC2`, the inhibition was 39%.
On to `Cc1ccc(/C=N/Nc2cccc(C(=O)O)c2)s1`, for which the inhibition is 4.1%.
With `COc1cccc(-n2c([S-])c(C(=O)Nc3ccc(C(F)(F)F)cc3)[n+]3ccccc23)c1` the figure was -8.9%; with `Cc1cc(NC(=O)CSc2nc(Cc3ccc(O)cc3)c(C)[nH]2)no1`, 29.2%.
Take `CN(CC(=O)Nc1ccccc1Cl)C(=O)c1cc(=O)[nH]c2ccccc12`: the inhibition was -12.4%.
With `COc1cc(OC)cc(C(=O)Nc2cccc(NC(=O)c3ccccc3)c2)c1`, the inhibition was 2.4%.
With `O=c1cc(COc2ccc(Cl)c(Cl)c2)nc2sccn12` the figure was -5.4%.
`CN(CC(=O)Nc1ccccc1Cl)C1CCCCC1`: the inhibition is -46.1%.
`O=C(c1cc2sccc2n1Cc1ccc(F)cc1)N1CCCc2ccccc21`: the inhibition was -9%.
Next, `CN(CCN1CCOCC1)Cc1nc(-c2cccs2)no1`: -22.4%; `Cc1cc(C(C)(C)C)ccc1OCCCCN1CCCC1`: -74.5%.
`Cc1c(CCC(=O)O)c(=O)n2c([nH]c3ccccc32)c1C#N`: the inhibition is 0.9%.
In the case of `Cc1n[nH]c(C)c1CCCCOc1ccc([N+](=O)[O-])cc1`, the inhibition is -1.4%.
For the compound `COc1ccc(OC)c(-c2cc(C(=O)NCCN3CCOCC3)no2)c1`, the inhibition is -5.6%.
As to `O=C(CCCSc1ccc(Cl)cc1)Nc1ccccc1O`, the inhibition was 59.4% (active).
Turning to `NC(=O)C1(N2CCCCC2)CCN(C(=S)Nc2ccc(S(N)(=O)=O)cc2)CC1`, the inhibition is -18.7%.
Take `CCCCCCc1cc2cc(C(=O)Nc3cccc(OC)c3)c(=O)oc2cc1O`: the inhibition was 59.9%.
With `Cc1ccc(NC(=O)/C=C/c2cccc(C(F)(F)F)c2)cc1` the figure was 15.4%; with `O=C(CSc1cccc2cccnc12)OCC(=O)c1ccccc1`, -30.2%; with `CN(Cc1ccc(Cl)s1)C(=O)CCl`, 99.8% (active).
With `COc1cccc(OCc2cc(C(=O)NCc3ccc4c(c3)OCO4)no2)c1` the figure was -60.1%.
Turning to `CC(C)NC(=O)CSc1nnc(-c2ccc3ncccc3c2)n1C`, the inhibition was -3.6%.
Take `Cc1c(C(=O)N2CCCC2)sc(NC(=O)c2ccccc2)c1C#N`: the inhibition is -9.5%.
Next, `CC1(C)C2C/C(=N\O)C(C)(/[N+]([O-])=C/c3cccc([N+](=O)[O-])c3)CC21` (stereo not given): 62.4% (active).
For `CCOCCCNC(=S)N1CCN(Cc2ccco2)CC1`, the inhibition was 57.4% (active).
On to `Cc1ccc(NC(=O)CSc2nn(-c3ccc(Cl)cc3)c(=S)s2)cc1S(=O)(=O)N(C)C`, for which the inhibition is 53.2%.
As for `CN(C)c1nc(/C=C(\C#N)C(N)=O)c(Cl)n1-c1ccc(F)cc1`, the inhibition was -6.6%.
`COC(=O)[C@@]1(Cc2ccc(F)cc2)[C@@H]2[C@@H](CC(=O)[C@H]2CC(=O)C(=O)N(C)C)CN1C(=O)c1ccccc1`: the inhibition was -29.5%.
In the case of `Cc1c(C2=CCN(S(=O)(=O)c3ccc(Br)cc3)CC2)c2ccccc2n1C`, the inhibition was 0.5%.
Regarding `O=C(O)CCCC(=O)Nc1ccc(Oc2ncnc3cc(Cl)ccc23)nc1`, the inhibition was -10.7%.
On to `Nc1nnnn1/N=C/C=C/c1ccccc1`, for which the inhibition was 10.1%.
Turning to `CCOC(=O)c1c(C)[nH]c(C(=O)COC(=O)c2ccccn2)c1C`, the inhibition is 1%.
With `O=C(NC(=S)Nc1cccc2cccnc12)c1ccccc1` the figure was -2.9%; with `Cc1nc(SCC(=O)N2CCCCC2)c2c(C)c(C)sc2n1`, -15.5%.
Regarding `Cc1ccc(CNC(=O)CCSCc2ccccc2C)cc1`, the inhibition was -14.9%.
`CN1C=CC=C/C1=C1\SC(=S)N(N)C1=O`: the inhibition is -40.2%.
Regarding `COc1ccc(/C=N/NC(=O)CCC(=O)Nc2ccccc2)cc1OC`, the inhibition is -8.6%.
Next, `Fc1cccc(/C=N/Nc2ccc3ccccc3n2)c1`: 2.4%; `O=C(CS(=O)(=O)c1ccccc1)NCc1ccc(Cl)cc1`: -44.4%.
As to `Cc1cc(C)c2c(N)c(C(=O)c3ccccc3Cl)sc2n1`, the inhibition was 0.3%.
Take `CCOc1ccc2nc(NC(=O)CSc3nc4cccnc4n3C)sc2c1`: the inhibition was -1%.
`Cc1ccc(C(=O)O/N=C(\N)c2ccccn2)cc1`: the inhibition is 11.3%.
In the case of `CCCCn1c(Cc2ccccc2)nnc1SCC(=O)Nc1cc(C)on1`, the inhibition is 112% (active).
With `Cn1c(Cl)cnc1C1CC(=O)c2cc(Cl)ccc2O1` (stereo not given) the figure was 76.3% (active); with `CC(=O)Nc1ccc(C2=NNC(=Nc3cccc(S(=O)(=O)N(C)C)c3)SC2)cc1`, -32.6%.
With `Cc1ccc(-c2csc(Nc3ccc(C(=O)O)cc3)[n+]2Cc2ccccc2)cc1`, the inhibition was 17.8%.
`Cc1ccccc1OCC(=O)N/N=C/c1c(C)nn(-c2ccccc2)c1Cl`: the inhibition is -26.9%.
For `Cc1nc(C)c(-c2csc(Nc3ccc(N)cc3)n2)s1`, the inhibition is 16.7%.
Turning to `Cc1c(C(=O)N2CCCCC2)sc(NC(=O)c2ccco2)c1C#N`, the inhibition is -0.9%.
On to `CC(=O)N/C(N)=N/c1nc2cc(C)ccc2o1`, for which the inhibition is -10.1%.
For `CCOC(=O)Cc1cnc(NC(=O)CSc2nc(C)c(CC)c(=O)[nH]2)s1`, the inhibition is -29.1%.
Regarding `COc1ccc(NC2CCCN(C(=O)CCCN3CCCCC3=O)C2)cc1` (stereo not given), the inhibition was 19.3%.
Turning to `Cc1cc(C)n(C(=O)c2ccc(C)c(Br)c2)n1`, the inhibition was -2.6%.
Turning to `COC(=O)c1c(C(=O)OC)c(-c2ccc(Cl)c(Cl)c2)n2c1CCC2`, the inhibition is -14.5%.
Next, `CCOC(=O)C1(Cc2cccc(OC)c2)CCCN(C(=O)CCc2cccnc2)C1` (stereo not given): -50.3%; `Cc1ccccc1NC(=O)CC1c2ccccc2CC(C)(C)N1C` (stereo not given): -25.6%; `COc1ccc(-n2c(SCC(=O)Nc3cccc(C(=O)O)c3)nnc2-c2ccco2)cc1`: -20.2%.
Next, `CSc1ccc(CN2CCC(Cc3ccccc3)CC2)cc1`: 80.3% (active); `Cc1ccc(CN2C3CCCC2CC(NC(=O)c2ccc(C)cc2)C3)cc1` (stereo not given): -21.4%; `O=C(O)CCc1ccc(-c2ccc(Br)cc2)n1Cc1ccco1`: -8.6%.
In the case of `O=c1c2ccccc2cnn1Cc1ccc(Br)cc1F`, the inhibition was -29.7%.
As for `Cc1ccc(-n2c(C)n[nH]c2=S)cc1C`, the inhibition was 3.4%.
Take `O=C1C2CC=CCC2C(=O)N1Cc1ccccc1Cl` (stereo not given): the inhibition is -2.8%.
`COc1cccc2cc(C(=O)NCc3ccc(C)cc3)c(=N)oc12`: the inhibition is 18.3%.
With `COc1ccc(S(=O)(=O)Nc2ccccc2C(=O)N2CCCCC2)cc1C` the figure was -14.5%; with `O=C(O)c1ccc(Nc2nc3c(s2)CCCC3)cc1`, 69.2% (active).
Turning to `CCCCCNC(=O)C(=O)C1C(=O)Nc2ccccc21` (stereo not given), the inhibition was 0.6%.
As for `CCOC(=O)C1(Nc2nccs2)Sc2ccccc2NC1=O` (stereo not given), the inhibition is 24.1%.
Regarding `Cc1cc(-n2c(C)cc(C(=O)CCl)c2C)no1`, the inhibition was 46.4% (active).
With `c1ccc(-c2noc(-c3ccc4c(c3)OCO4)n2)nc1` the figure was 64.7% (active); with `COC(=O)Nc1ccc(C)c(NC(=O)OC)c1`, -7.3%.
For the compound `CCOC(=O)CNC(=O)CSc1nnc(NC(=O)c2ccccc2Cl)s1`, the inhibition is -7.6%.
Consider `CCOC(=O)C(CCCOc1ccccc1)C(=O)OCC`, for which the inhibition was 10.5%.
With `Cc1[nH]nc2c1C(c1ccsc1)C(C#N)=C(N)O2` (stereo not given) the figure was -7.7%.
On to `Nc1ccc(S(=O)(=O)Nc2nccc(/C=C/c3ccc([N+](=O)[O-])cc3)n2)cc1`, for which the inhibition is 14%.
For the compound `O=Nc1c(O)n(Cc2cccc(C(F)(F)F)c2)c2ccccc12`, the inhibition was 82.8% (active).
Next, `O=[N+]([O-])c1cc(CN2CCCC2)c2cccnc2c1O`: 2.2%; `COc1ccc(S(=O)(=O)NN(C)c2nc(C(F)(F)F)nc3ccccc23)cc1`: -27.6%.
Turning to `CC(C)/C=C/CN1CCN(CCCc2ccccc2)C(CCO)C1` (stereo not given), the inhibition was 45.1%.
For the compound `CC[n+]1c(/C=C/c2ccc(N(C)C)cc2)ccc2ccccc21`, the inhibition was 0.8%.
With `COc1ccccc1NC(=O)Nc1ccc2c(c1)nc(C)n2C`, the inhibition was -28.8%.
As for `COc1cccc(=O)c2c(C)n(-c3ccc(C(=O)O)cc3)c(C)c12`, the inhibition is 58.9% (active).
On to `CCOC(=O)c1c(NC(=O)CSc2nnc(C)c(=O)[nH]2)sc(C)c1-c1ccc(C)cc1`, for which the inhibition was 43.1% (active).
